Source: PubChem BioAssay (NCATS)
Where “and” joins values, the source holds several entries; their conditions need not be identical. Equal values may be shown once. Inconclusive results are not listed. Where a call stands in place of a potency, no number is given. Calls of active or inactive are those of the source. Calls follow the shape of the dose curve; as a rule, active = well fitted curve in the direction sought with a large enough effect; inconclusive = small, poorly fitted or top-dose-only effect, or another doubt; inactive = no such curve, though single readings can be large; an effect the other way counts as inactive or inconclusive.

How the values were obtained:
[1] = qHTS for Inhibitors of Ubiquitin-specific Protease USP2a Using CHOP2 as the Reporter: K633 Counterscreen (AID 652168); conditions: No-enzyme DiUb K48 IQF substrate fluorescence interference, kinetic; series mostly up to 57.5 µM
Procedure, shortened: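 Detection-system control: fluorescence of K48-linked DiUb-4IQF substrate (100 nM as added) tracked over time, Ex 525/Em 598, with pinned compounds and no enzyme, in pH 8 Tris buffer containing beta-mercaptoethanol and 0.05% Chaps.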

[2] = target: Ubiquitin carboxyl-terminal hydrolase 2 (Homo sapiens) (UniProt O75604); experiment: qHTS for Inhibitors of Ubiquitin-specific Protease USP2a Using CHOP2 as the Reporter: K484 Substrate (AID 652173); conditions: USP2 cleavage of DiUb K48 IQF substrate, fluorescence; series mostly up to 57.5 µM;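 also: cleavage of internally quenched K48 di-ubiquitin substrate measured as rising fluorescence over time; nearly all actives have a fitted effect of over 70% in size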; also: potency is read from the fitted curve at half-maximal effect
Procedure, shortened: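 Kinetic fluorescence (Ex 525/Em 598) tracked cleavage of an internally quenched K48 di-ubiquitin substrate, added as a 100 nM solution. The enzyme was added as a 5 nM USP2 solution before compound pinning, with no-enzyme controls. Buffer: Tris pH 8, beta-mercaptoethanol, CHAPS.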

[3] = target: Calcium and integrin-binding protein 1 (Homo sapiens) (UniProt Q99828); experiment: Primary qHTS for Identification of Calcium Integrin Binding Protein 1 (CIB1) Competitor (AID 1508620); conditions: CIB1-GST / FITC-alphaIIb peptide fluorescence polarization; series mostly up to 114 µM;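 also: GST tagged CIB1 binding a fluorescein labelled alphaIIb integrin peptide tracer; top concentration of the series differs between compounds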
Procedure, shortened: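 Fluorescence polarization competition: CIB1-GST (1 uM final) preincubated with compound 15 min at room temperature, then FITC-labeled alphaIIb peptide (100 nM final) added for another 15 min. Polarization read at Ex 480/Em 540.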

[4] = qHTS for Inhibitors of Ubiquitin-specific Protease USP2a Using CHOP2 as the Reporter: Cytotox Assay (AID 652170); conditions: HCT116 viability, CellTiter-Glo luminescence, 72 h; series mostly up to 46.1 µM; also: nearly all actives have a fitted effect of over 70% in size; also: potency is read from the fitted curve at half-maximal effect
Procedure, shortened: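 Cytotoxicity read as ATP luminescence (CellTiter-Glo) after 72 hr compound treatment at 37 deg C. Cells: HCT116, 600/well in DMEM plus 10% FBS. Normalization between DMSO-treated cells and cell-free wells.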

Sequence of Calcium and integrin-binding protein 1 (Homo sapiens) (Q99828 whole entry, looked up): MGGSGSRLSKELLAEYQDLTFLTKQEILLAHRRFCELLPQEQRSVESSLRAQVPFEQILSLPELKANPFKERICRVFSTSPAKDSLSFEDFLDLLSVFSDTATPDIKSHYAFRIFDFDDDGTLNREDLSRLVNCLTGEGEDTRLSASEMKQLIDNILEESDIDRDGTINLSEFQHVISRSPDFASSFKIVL
Sequence of Ubiquitin carboxyl-terminal hydrolase 2 (Homo sapiens) (O75604 whole entry, looked up): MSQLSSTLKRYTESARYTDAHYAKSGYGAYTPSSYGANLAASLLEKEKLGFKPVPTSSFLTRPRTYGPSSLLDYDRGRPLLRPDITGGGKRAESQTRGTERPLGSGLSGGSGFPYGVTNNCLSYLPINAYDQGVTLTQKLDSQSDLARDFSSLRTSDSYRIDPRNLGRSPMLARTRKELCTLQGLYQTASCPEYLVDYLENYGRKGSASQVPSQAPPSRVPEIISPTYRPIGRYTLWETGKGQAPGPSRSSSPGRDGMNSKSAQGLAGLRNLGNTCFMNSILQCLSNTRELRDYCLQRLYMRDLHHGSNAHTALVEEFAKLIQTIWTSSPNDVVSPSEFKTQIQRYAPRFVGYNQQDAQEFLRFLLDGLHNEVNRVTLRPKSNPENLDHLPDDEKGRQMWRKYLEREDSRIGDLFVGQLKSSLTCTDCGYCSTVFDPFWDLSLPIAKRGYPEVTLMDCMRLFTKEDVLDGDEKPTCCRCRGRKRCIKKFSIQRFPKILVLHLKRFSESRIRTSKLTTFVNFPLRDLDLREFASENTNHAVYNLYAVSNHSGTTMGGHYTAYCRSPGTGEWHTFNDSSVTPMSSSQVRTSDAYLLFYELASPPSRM

Cc1ccc(S(=O)(=O)NCC(=O)Nc2nc(-c3ccccc3)cs2)cc1
outcome [1]: inactive | Potency [2]: 19.3 µM (active) | Potency [3]: inactive

CCCC1CCC(C(=O)Nc2ccc(S(=O)(=O)Nc3nccs3)cc2)CC1 (stereo unspecified)
outcome [1]: inactive | Potency [4]: inactive | Potency [2]: 10.9 µM (active) | Potency [3]: inactive

O=C(O)c1cccc(S(=O)(=O)Nc2nccs2)c1
outcome [1]: inactive | Potency [4]: inactive | Potency [2]: inactive | Potency [3]: inactive

Cc1ccc(-c2csc(NC(=O)c3ccccc3NS(=O)(=O)c3ccc(C)cc3)n2)cc1
outcome [1]: inactive | Potency [4]: 16.6 µM (active) | Potency [2]: 1.93 µM (active) | Potency [3]: inactive

COc1ccc(NS(=O)(=O)c2ccc(C)cc2)c(C(=O)Nc2nc(-c3ccccc3)cs2)c1
outcome [1]: inactive | Potency [2]: 2.73 µM (active) | Potency [3]: inactive

CCCCC(=O)N1CCC(C(=O)Nc2ccc([S+](=O)([O-])Nc3nccs3)cc2)CC1
outcome [1]: inactive | Potency [4]: inactive | Potency [2]: inactive | Potency [3]: inactive

N#Cc1cccc(S(=O)(=O)Nc2cnccc2C(=O)Nc2nc(-c3ccccc3)cs2)c1
outcome [1]: inactive | Potency [4]: inactive | Potency [2]: 2.17 µM (active) | Potency [3]: inactive

Cc1noc(C)c1S(=O)(=O)Nc1cnccc1C(=O)Nc1nc(-c2ccccc2)cs1
outcome [1]: inactive | Potency [2]: 6.85 µM (active) | Potency [3]: inactive

Cc1ccc(S(=O)(=O)Nc2ccc(C(=O)Nc3nc(-c4ccccc4)cs3)c(Cl)c2)cc1
Potency [4]: 14.8 µM (active) | Potency [3]: inactive

COC(=O)c1ccccc1C(=O)Nc1nc(-c2ccccc2)cs1
Potency [4]: inactive | Potency [2]: 30.6 µM (active) | Potency [3]: inactive

CC1(C)CC(C(=O)Nc2ccc([S+](=O)([O-])Nc3nccs3)cc2)C1
outcome [1]: inactive | Potency [2]: inactive | Potency [3]: inactive

COC(=O)c1ccc(NC(=O)c2cc(-c3ccc(C)c(C)c3)nc3ccccc23)cc1
outcome [1]: inactive | Potency [4]: inactive | Potency [2]: 19.3 µM (active) | Potency [3]: inactive

Cc1ccc(S(=O)(=O)Nc2cnccc2C(=O)Nc2nc(-c3ccncc3)cs2)cc1
outcome [1]: inactive | Potency [2]: 15.3 µM (active) | Potency [3]: inactive

Cc1ccc(S(=O)(=O)Nc2cnccc2C(=O)Nc2ccncc2)cc1
outcome [1]: inactive | Potency [2]: inactive | Potency [3]: inactive

O=C(Nc1nc(-c2ccccc2)cs1)c1ccncc1NS(=O)(=O)c1cccnc1
outcome [1]: inactive | Potency [4]: inactive | Potency [2]: 2.73 µM (active) | Potency [3]: inactive

Cc1ccc(S(=O)(=O)Nc2cnccc2C(=O)Nc2nc(-c3ccc(Cl)c(Cl)c3)cs2)cc1
outcome [1]: inactive | Potency [2]: 3.06 µM (active) | Potency [3]: inactive

Cc1ccc(S(=O)(=O)Nc2cc(F)ccc2C(=O)Nc2nc(-c3ccccc3)cs2)cc1
outcome [1]: inactive | Potency [4]: 3.32 µM (active) | Potency [2]: 0.769 µM (active) | Potency [3]: inactive

Cc1ccc(C(=O)[C@H]2CC[C@@H](C(=O)Nc3ccc(S(=O)(=O)Nc4nccs4)cc3)C2)cc1C
Potency [4]: inactive | Potency [3]: inactive

O=c1[nH]c(CCl)nc2sc3c(c12)CCCC3
outcome [1]: inactive | Potency [4]: 10.5 µM (active) | Potency [2]: inactive | Potency [3]: inactive

Cc1ccc(S(=O)(=O)Nc2cc(Br)ccc2C(=O)Nc2nc(-c3ccccc3)cs2)cc1
outcome [1]: inactive | Potency [2]: 1.09 µM (active) | Potency [3]: inactive

Cc1ccc(S(=O)(=O)Nc2ccncc2C(=O)Nc2nc(-c3ccccc3)cs2)cc1
outcome [1]: inactive | Potency [2]: 4.85 µM (active) | Potency [3]: inactive

COc1cccc(NS(=O)(=O)c2ccc(C)cc2)c1C(=O)Nc1nc(-c2ccccc2)cs1
Potency [4]: inactive | Potency [3]: inactive

Cc1ccc(S(=O)(=O)Nc2ccccc2C(=O)Nc2nc(-c3ccccc3)c(Br)s2)cc1
outcome [1]: inactive | Potency [4]: 5.9 µM (active) | Potency [2]: 1.22 µM (active) | Potency [3]: inactive

Cc1ccc(S(=O)(=O)Nc2ccccc2C(=O)Nc2ccc(-c3ccccc3)nc2)cc1
Potency [4]: 20.9 µM (active) | Potency [2]: 4.85 µM (active) | Potency [3]: inactive

CC(=O)Nc1ccc(S(=O)(=O)Nc2nccs2)cc1
outcome [1]: inactive | Potency [4]: inactive | Potency [2]: inactive | Potency [3]: inactive

Cc1cccc(NC(=O)c2cc(-c3ccc(C)c(C)c3)nc3ccccc23)c1
outcome [1]: inactive | Potency [2]: inactive | Potency [3]: inactive

Cc1ccc([S+](=O)([O-])n2cc(-c3ccc(-c4ccccc4)cc3)c3ccccc32)cc1
outcome [1]: inactive | Potency [2]: inactive | Potency [3]: inactive

Cc1ccc(S(=O)(=O)Nc2cc(C(=O)Nc3nc(-c4ccccc4)cs3)ccn2)cc1
Potency [4]: inactive | Potency [2]: 6.85 µM (active) | Potency [3]: inactive

COc1ccc(-c2csc(NC(=O)c3ccccc3NS(=O)(=O)c3ccc(C)cc3)n2)cc1
outcome [1]: inactive | Potency [2]: 2.73 µM (active) | Potency [3]: inactive

Cc1ccc(S(=O)(=O)Nc2ccccc2C(=O)Nc2nc(-c3ccc(Cl)cc3)cs2)cc1
outcome [1]: inactive | Potency [4]: 8.33 µM (active) | Potency [2]: 1.93 µM (active) | Potency [3]: inactive

COc1cc(NS(=O)(=O)c2ccc(C)cc2)c(C(=O)Nc2nc(-c3ccccc3)cs2)cc1OC
outcome [1]: inactive | Potency [4]: inactive | Potency [2]: 2.17 µM (active) | Potency [3]: inactive

Cc1ccc(-c2cc(C(=O)NCC[S+](=O)([O-])O)c3ccccc3n2)cc1C
outcome [1]: inactive | Potency [2]: inactive | Potency [3]: inactive

CC(C)(C)OC(=O)N1CCC(C(=O)Nc2ccc([S+](=O)([O-])Nc3nccs3)cc2)CC1
outcome [1]: inactive | Potency [4]: inactive | Potency [2]: inactive | Potency [3]: inactive

CCOC(=O)c1csc(NC(=O)c2ccncc2NS(=O)(=O)c2ccc(C)cc2)n1
outcome [1]: inactive | Potency [4]: inactive | Potency [2]: 21.7 µM (active) | Potency [3]: inactive

O=C(Nc1nc(-c2ccccc2)cs1)c1ccccc1-n1cnnn1
Potency [4]: inactive | Potency [3]: inactive

Cc1ccc(S(=O)(=O)Nc2cnccc2C(=O)Nc2nc(C3CCC3)cs2)cc1
outcome [1]: inactive | Potency [2]: 17.2 µM (active) | Potency [3]: inactive

Cc1ccc(S(=O)(=O)Nc2ccccc2C(=O)Nc2nc(-c3ccccc3)cs2)cc1
outcome [1]: inactive | Potency [4]: 14.8 µM (active) and 11.8 µM (active) | Potency [2]: 1.72 µM (active) and 1.93 µM (active) | Potency [3]: inactive

Clc1nc(CN2CCOCC2)nc2sc3c(c12)CCCC3
outcome [1]: inactive | Potency [2]: inactive | Potency [3]: inactive

CCOC(=O)C1CCC(C(=O)Nc2ccc([S+](=O)([O-])Nc3nccs3)cc2)CC1 (stereo unspecified)
outcome [1]: inactive | Potency [4]: inactive | Potency [2]: inactive | Potency [3]: inactive

Cc1ccc(S(=O)(=O)Nc2cnccc2C(=O)Nc2ccc(-c3nc4ccccc4[nH]3)cc2)cc1
outcome [1]: inactive | Potency [4]: inactive | Potency [2]: 2.17 µM (active) | Potency [3]: inactive

COc1ccccc1NC(=O)c1cc(-c2ccc(C)c(C)c2)nc2ccccc12
Potency [4]: inactive | Potency [2]: 10.9 µM (active) | Potency [3]: inactive

O=C(Nc1ccc(S(=O)(=O)Nc2nccs2)cc1)[C@@H]1CC[C@H](C(=O)c2ccccc2)C1
Potency [4]: inactive | Potency [2]: 24.3 µM (active) | Potency [3]: inactive

COc1cc(NS(=O)(=O)c2ccc(C)cc2)ccc1C(=O)Nc1nc(-c2ccccc2)cs1
Potency [2]: 2.73 µM (active) | Potency [3]: inactive

Cc1ccc(S(=O)(=O)Nc2ccccc2C(=O)Nc2ccc(-c3ccccc3)cc2)cc1
Potency [4]: 13.2 µM (active) | Potency [2]: 2.43 µM (active) | Potency [3]: inactive

COc1cc(Cl)ccc1C(=O)Nc1nc(-c2ccccc2)cs1
Potency [4]: inactive | Potency [2]: 13.7 µM (active) | Potency [3]: inactive

Cc1ccc(-c2cc(C(=O)Nc3ncco3)c3ccccc3n2)cc1C
Potency [4]: 1.32 µM (active) | Potency [2]: 3.06 µM (active) | Potency [3]: inactive

Cc1ccc(-c2cc(C(=O)Nc3ccn[nH]3)c3ccccc3n2)cc1C
Potency [4]: inactive | Potency [2]: 27.3 µM (active) | Potency [3]: inactive

Cc1ccc(-c2cc(C(=O)Nc3cccc4ccccc34)c3ccccc3n2)cc1C
Potency [4]: inactive | Potency [2]: 17.2 µM (active) | Potency [3]: inactive

Cc1ccc(-c2cc(C(=O)NCc3ccc(S(C)(=O)=O)cc3)c3ccccc3n2)cc1C
Potency [2]: 10.9 µM (active) | Potency [3]: inactive

CC(C)(C)C1CCC(C(=O)Nc2ccc(S(=O)(=O)Nc3nccs3)cc2)CC1 (stereo unspecified)
Potency [2]: 10.9 µM (active) | Potency [3]: inactive

Cc1ccc(S(=O)(=O)n2cc(C(=O)Nc3nc(-c4ccccc4)cs3)c3ccccc32)cc1
Potency [4]: inactive | Potency [2]: 6.11 µM (active) | Potency [3]: inactive

Cc1ccc(S(=O)(=O)Nc2ccccc2C(=O)Nc2nc(-c3ccccc3)co2)cc1
Potency [4]: 5.9 µM (active) | Potency [2]: 2.73 µM (active) | Potency [3]: inactive

COc1ccc(C(=O)Nc2nc(-c3ccccc3)cs2)cc1NS(=O)(=O)c1ccc(C)cc1
Potency [4]: inactive | Potency [2]: 3.06 µM (active) | Potency [3]: inactive

O=C(Nc1ccc(S(=O)(=O)Nc2nccs2)cc1)C1CCC2(CCC2)CC1
Potency [4]: inactive | Potency [2]: 24.3 µM (active) | Potency [3]: inactive

Cc1ccc(C(=O)Nc2ccccc2C(=O)Nc2nc(-c3ccccc3)cs2)cc1
Potency [2]: 5.44 µM (active) | Potency [3]: inactive

Cc1ccc(-c2cc(C(=O)Nc3ccc(S(=O)(=O)N(C)C)cc3)c3ccccc3n2)cc1C
Potency [4]: inactive | Potency [2]: 4.32 µM (active) | Potency [3]: inactive

COc1c(NS(=O)(=O)c2ccc(C)cc2)cccc1C(=O)Nc1nc(-c2ccccc2)cs1
Potency [4]: 1.48 µM (active) | Potency [2]: 3.06 µM (active) | Potency [3]: inactive

CCC1CCC(C(=O)Nc2ccc(S(=O)(=O)Nc3nccs3)cc2)CC1 (stereo unspecified)
Potency [4]: inactive | Potency [2]: 27.3 µM (active) | Potency [3]: inactive

COc1cc(C(=O)Nc2nc(-c3ccccc3)cs2)ccc1NS(=O)(=O)c1ccc(C)cc1
Potency [2]: 2.73 µM (active) | Potency [3]: inactive
